Compound activity: PubChem BioAssay, National Center for Advancing Translational Sciences (NCATS)
hNpr1 antagonist – blocks ANP-stimulated signaling of human Npr1 receptor | HEK293 hNpr1 GloSensor cGMP, ANP-stimulated luminescence | Potency, µM (titrated, usually from 46.3 µM), inactives show at the top dose activity change, negative = inhibition, usual class: inhibitors | 76,000 compounds, 1.6% hits | AID 1347048; calls by dose curve; note: nearly all actives have a fitted effect of over 60% in size
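Compound pre-incubated 30 min at room temperature on GloSensor-loaded HEK293 cells stably carrying hNpr1 and the pGS-40F cGMP biosensor. Stimulation uses hNppA at 0.1 nM final; luminescence is taken at baseline and 20 min post-agonist.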
HEK293 tox – cytotoxic compounds in HEK 293 cells | 94,000 compounds, 6.6% hits | Potency, µM (doses to about 115 µM), for the others: at the top dose activity change, negative = cytotoxicity, usual class: inhibitors | AID 1345083 | HEK 293 viability, ATP luminescence (CellTiter-Glo), 48-72 h; note: nearly all actives have a fitted effect of over 60% in size
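HEK 293 cells seeded at 250 cells/well were exposed to compound for 48 or 72 hr at 37 degree Celsius. Viability taken as ATP content by CellTiter-Glo luminescence.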
3T3 cytotox – kills NIH 3T3 cells; NIH 3T3 viability, CellTiter-Glo ATP luminescence, 48-72 h; Potency, µM (top dose mostly 96.7 µM), for the others: at the top dose activity change, negative = cytotoxicity, hits mostly inhibitors; 94,000 compounds, 4.3% hits; AID 1345082; note: nearly all actives have a fitted effect of over 55% in size
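Mouse fibroblast NIH 3T3 cells, 400 per well, received compound via pintool and were incubated for 48 or 72 hr prior to CellTiter-Glo ATP luminescence measurement.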
FLuc inh – blocks purified firefly luciferase enzyme activity; P08659; purified P. pyralis luciferase, luminescence, biochemical; Potency, µM (series often up to 115 µM), usual class: inhibitors; 76,000 compounds, 2.5% hits; AID 1347043; note: nearly all actives have a fitted effect of over 65% in size
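Luminescence read by CCD imager after adding enzyme (10nM final) to wells holding compound, titrated in qHTS. Substrates 10uM each D-luciferin and ATP; buffer 50mM Tris acetate pH 7.5, 10mM Mg acetate, Tween-20, BSA.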
The depositor's hits bear a star; i = inactive; ? = inconclusive; . = not tested or not shown; [ ] = another dose, or the depositor's remark. Sampled rows, rich in hits. Any-hit rate of the full collection: about 11%. Unless noted, calls come from the whole dose curve; as a rule, active = well fitted curve in the direction sought with a large enough effect; inconclusive = small, poorly fitted or top-dose-only effect, or another doubt; inactive = no such curve, though single readings can be large; an effect the other way counts as inactive or inconclusive. % is set by controls: 0 for no effect and ±100 for the full control effect; potency is the fitted concentration of half-maximal effect.

SMILES	hNpr1 antagonist	HEK293 tox	3T3 cytotox	FLuc inh
COc1ccc(OCC2CC3(CCCCC3)CN2C(=O)Cc2cccc(F)c2)cc1 (configuration not stated)	.	39.8µM*	39.8µM*	.
CC(=O)Nc1ccc(S(=O)(=O)N[C@H]2C[C@@H](c3nc(-c4ccccc4)no3)N(C)C2)cc1	?	39.8µM*	?	?
CN(CCO)C[C@@H]1CN(C(=O)c2ccc3c(c2)CCC3)C[C@@H]1CO	3.5%	-11.7%	3.9%	i
O=C(NC1CCCC1)N1CCN(c2nccc(Nc3ccccc3Cl)n2)CC1	.	39.8µM*	?	.
O=c1[nH]c(N2CCOCC2)nc2c1CCN(Cc1ccc(C(F)(F)F)cc1)CC2	10.2%	?	-23.1%	i
CN1CCN(Cc2ccc(Nc3cnc4ccc(N5CCOCC5)nn34)cc2)CC1	-1.1%[70.6 µM]	?	-31.1%[138 µM]	i
CC1(CNCc2ccccc2)COc2ccc(C(=O)Nc3cccc(Cl)c3)cc2N1 (configuration not stated)	-16.7%[70.6 µM]	?	?	i
Cc1cccc(-c2noc([C@@H]3Cc4nc[nH]c4CN3C(=O)COCC(=O)O)n2)c1	-1.0%[70.6 µM]	-7.6%[172 µM]	-27.7%[174 µM]	56.2µM*
CCC(CC)C(=O)N1CCC(Oc2nccnc2N(C)C)C1 (configuration not stated)	2.1%	?	-0.3%	35.5µM*
CCCn1c(C)cnc1CC1CCN(C(=O)c2ccc(OC)cc2OC)CC1	-2.5%	?	-3.5%	i
Cc1cc(NC(=O)c2cc(-c3ccc[nH]3)n[nH]2)ccc1F	-20.0%	-12.1%	-7.3%	?
O=C(NCc1ccco1)c1ccc2c(c1)n(Cc1ccc(F)cc1)c(=O)c1ccnn12	-5.4%	?	22.4µM*	i
O=C(NC1CCN(c2cc(-c3ccccc3)[nH]n2)CC1)c1ccc(Cl)cc1	-26.8%	?	20µM*	i
CCCCc1cc(C[C@@H]2C[C@H](NC(=O)C(C)(C)C)C2(C)C)no1	-24.5%[70.6 µM]	70.8µM*	?	?
CC1(C)[C@H]2CC[C@@H](CNC(=O)Cc3cccc(Cl)c3)[C@@H]1C2	7.7%[70.6 µM]	100µM*	?	i
COc1ccc(CCNC(=O)c2ccc(-c3ccc(OC)nn3)cc2Cl)cc1	.	-20.7%	-32.3%	.
Cc1ccc(NC(=O)N2CCc3c(c4ccccc4n3C)C2)cc1C	-20.1%	44.7µM*	?	?
CCOC(=O)C1(Cc2ccccc2F)CCCN(C(=O)C2=C(C)OCCO2)C1 (configuration not stated)	-0.3%	?	-29.7%	i
COc1ccc(CC(=O)N2CCC(C(=O)N3CCC(N4CCCC4=O)CC3)CC2)cc1	.	i	2.4%	.
Cc1noc2c(NC3CCN(C)CC3)cc(-c3cccc(C(F)(F)F)c3)nc12	4.5%[70.6 µM]	39.8µM*	?	i
CC1=C[C@@H](CNC(=O)c2cncnc2)[C@H](C(C)C)C[C@H]1Cc1nnc(-c2ccccc2F)o1	-7.7%	?	?	i
CCOc1cc(C(=O)N2CCC(Cc3nc(-c4ccc(F)cc4)no3)CC2)cc(OCC)c1OCC	?	35.5µM*	31.6µM*	i
Cc1noc(C)c1-c1cc2cc(C(C)C)oc2c(-c2c(C)noc2C)n1	-3.6%[70.6 µM]	?	?	i
CN1C[C@@H]2CCCN3CCC[C@@H]([C@H]23)[C@H]1CCCC(=O)N1CCCCC1	2.1%	7.5%	0.2%	i
COc1cccc(-c2ccc(C(=O)NCCNC(=O)N(C)C)cc2)c1	.	?	-16.7%	.
Cn1ccc2c(C(=O)NCc3cccnc3)nc(-c3cccc(N4CCOCC4)c3)cc21	-20.6%[70.6 µM]	?	?	i
CCCNC(=O)N1CCN2C(=O)c3cc(-c4ccccc4F)ccc3NC(=O)[C@@H]2C1	-1.8%[70.6 µM]	100µM*	?	i
Cc1noc(C)c1-c1cc(-c2ccccc2O)cn2cncc12	-20.1%[70.6 µM]	50.1µM*	25.1µM*	i
